Bioassay records as filed in PubChem BioAssay.
FadD28 binding: M. tuberculosis FadD28 bisubstrate binding inhibition | FadD28 bisubstrate probe binding, fluorescence polarization | inhibition, % at 12.5 µM | 360,000 compounds, 0.22% hits | AID 588549; in the data active = inhibition above about 8.5%, passing the limit was not always enough; inconclusive = no clear call, values can overlap the other calls
RecA splice inh: Mtb RecA intein splicing inhibition. AID 2221. cell-free RecA intein splicing, fluorescence. 290,000 compounds, 0.75% hits. inhibition, % (no concentration beside the values). P9WHJ3; in the data active = inhibition above about 30%; inconclusive = no clear call, values can overlap the other calls
Mtb betalactam: beta-lactam sensitization of Mtb H37Rv; inhibition, % at 25 µM; AID 434955; M. tuberculosis H37Rv growth with meropenem, percent inhibition; 330,000 compounds, 0.27% hits;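 note: growth measured after seven days incubation then overnight dye step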
Rv3671c protease: inhibits the M. tuberculosis serine protease Rv3671c; inhibition, % at 5.96 µM; 320,000 compounds, 0.048% hits; in the data active = inhibition above about 38%;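 note: extracellular domain of Rv3671c used as enzyme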
Mtb hypoxia rep: reduces hypoxia-regulated biosensor signal in M. tuberculosis; M. tuberculosis hypoxia-regulated fluorescent reporter, fluorescence; fluorescence inhibition, % (test concentration not listed); 300,000 compounds, 0.1% hits; AID 1159583; in the data active = fluorescence inhibition mostly above about 23%, no sharp cut-off; inactive = mostly below about 17%
UGM FP inh: blocks M. tuberculosis UGM enzyme | P9WIQ1 | purified UGM, fluorescence polarization probe displacement | inhibition, % at 10 µM | 320,000 compounds, 0.06% hits; in the data active = inhibition above about 10%, passing the limit was not always enough; inconclusive = no clear call, values can overlap the other calls
Target sequence (P9WIQ1 whole entry, looked up): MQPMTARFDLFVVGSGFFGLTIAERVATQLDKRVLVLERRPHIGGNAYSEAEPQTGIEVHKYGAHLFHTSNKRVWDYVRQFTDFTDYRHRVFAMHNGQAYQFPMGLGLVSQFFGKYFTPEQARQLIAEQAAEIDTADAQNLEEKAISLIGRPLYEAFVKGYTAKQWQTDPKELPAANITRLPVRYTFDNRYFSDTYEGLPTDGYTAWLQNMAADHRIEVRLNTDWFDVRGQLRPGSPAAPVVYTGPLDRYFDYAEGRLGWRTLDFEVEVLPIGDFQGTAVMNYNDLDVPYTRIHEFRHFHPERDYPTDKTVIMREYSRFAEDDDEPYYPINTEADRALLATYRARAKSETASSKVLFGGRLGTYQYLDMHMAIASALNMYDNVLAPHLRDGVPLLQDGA
GFP chromo cs: counter-screen GFP chromophore formation inhibition; shares compounds with RecA splice inh; cell-free GFP chromophore formation, fluorescence; EC50, µM; 2,100 compounds, 83% hits; AID 434968
Hits are given with their value. An excerpt weighted towards active compounds, which were near 0.92% of everything screened. Unless noted, the rule behind the calls is not given here.

What do the screens show for `O=C(COC(=O)c1c[nH]c(=O)[nH]c1=O)Nc1ccccc1Br`?
FadD28 binding: inactive; RecA splice inh: inactive; Mtb betalactam: inactive; Rv3671c protease: inactive; Mtb hypoxia rep: inactive; UGM FP inh: inactive

Results for COC(=O)CCSc1cc(NCCOC(C)=O)c([N+](=O)[O-])c2nonc12 ?
FadD28 binding: inactive; RecA splice inh: 54; Mtb betalactam: inactive; Rv3671c protease: inactive; Mtb hypoxia rep: inactive; UGM FP inh: inactive; GFP chromo cs: 24

Results for Cc1scc(C(=O)Nn2cnnc2)c1-c1ccccc1 ?
FadD28 binding: inactive; RecA splice inh: inactive; Mtb betalactam: inactive; Rv3671c protease: inactive; Mtb hypoxia rep: inactive; UGM FP inh: inactive

What do the screens show for `C#CCOCCOCCOCCNc1nc(N2CCN(C(=O)CCCCCCCCCCNC(=O)[C@H](CCCCN)n3cc(C[C@@H](C)CC)nn3)CC2)nc(N2CCN(C(=O)CCCCCCCCCCNC(=O)[C@H](CCCN=C(N)N)n3cc(C[C@@H](C)CC)nn3)CC2)n1`?
FadD28 binding: inactive; Mtb betalactam: inactive; Rv3671c protease: inactive; UGM FP inh: inactive

How did C/C(CC(=O)Nc1cc(C)ccn1)=N\NC(=O)COc1cccc(C)c1 do in these assays?
RecA splice inh: 94; GFP chromo cs: 7

How did O=C(CN(C(=O)CCC(=O)Nc1ccccn1)C1CCCC1)NCc1ccccc1 do in these assays?
FadD28 binding: inactive; Mtb betalactam: inactive; Rv3671c protease: inactive; Mtb hypoxia rep: inactive; UGM FP inh: inactive

What do the screens show for `COc1ccc(CCNC(=O)c2cc(Cl)nc3ccccc23)cc1`?
FadD28 binding: inactive; RecA splice inh: inactive; Mtb betalactam: inactive; Rv3671c protease: inactive; Mtb hypoxia rep: inactive; UGM FP inh: inactive

How did CCCc1[nH]nc2c1C(c1cccc(OC)c1)C(C#N)=C(N)O2 (stereo not drawn) do in these assays?
FadD28 binding: inactive; RecA splice inh: 42; Mtb betalactam: inactive; Rv3671c protease: inactive; Mtb hypoxia rep: inactive; UGM FP inh: inactive; GFP chromo cs: 38

How did O=S(=O)(NC1CCCCC1Nc1ccc(Cl)cc1)c1ccccc1 (stereo not drawn) do in these assays?
FadD28 binding: inactive; RecA splice inh: inactive; Mtb betalactam: inactive; Rv3671c protease: inactive; Mtb hypoxia rep: inactive; UGM FP inh: inactive

What do the screens show for `O=[N+]([O-])c1c(Nc2ccccc2O)ccc2nonc12`?
FadD28 binding: inactive; RecA splice inh: inactive; Mtb betalactam: inactive; Rv3671c protease: inactive; Mtb hypoxia rep: inactive; UGM FP inh: inactive

What do the screens show for `CCc1cc2c(NCCO)ncnc2s1`?
FadD28 binding: inactive; RecA splice inh: inactive; Mtb betalactam: inactive; Rv3671c protease: inactive; Mtb hypoxia rep: inactive; UGM FP inh: inactive

What do the screens show for `CCCCCn1c(N)c(C(=O)NCc2cccs2)c2nc3ccccc3nc21`?
RecA splice inh: 82; Mtb betalactam: inactive; Rv3671c protease: inactive; Mtb hypoxia rep: inactive; UGM FP inh: inactive; GFP chromo cs: 3.2

How did Nc1cccc2c(O)cccc12 do in these assays?
FadD28 binding: inactive; RecA splice inh: 56; Mtb betalactam: inactive; Rv3671c protease: inactive; Mtb hypoxia rep: inactive; UGM FP inh: inactive; GFP chromo cs: 37

What do the screens show for `CC(=O)c1cnc(N(C)C)s1`?
FadD28 binding: inactive; RecA splice inh: inactive; Mtb betalactam: inactive; Rv3671c protease: inactive; UGM FP inh: inactive

What do the screens show for `CN(CC(=O)Nc1ccc(N2CCOCC2)cc1)CC(=O)Nc1cccc(C#N)c1`?
FadD28 binding: inactive; RecA splice inh: inactive; Mtb betalactam: inactive; Rv3671c protease: inactive; Mtb hypoxia rep: inactive; UGM FP inh: inactive; GFP chromo cs: inactive

What do the screens show for `Cc1cccc(CSc2nc(N)c(C#N)c(-c3cccs3)c2C#N)c1`?
FadD28 binding: inactive; RecA splice inh: inactive; Mtb betalactam: inactive; Rv3671c protease: inactive; Mtb hypoxia rep: inactive; UGM FP inh: inactive

Results for Cc1ccc(S(=O)(=O)N(C(=O)c2ccncc2)c2ccc(OC(=O)c3ccncc3)c3ccccc23)cc1 ?
FadD28 binding: inactive; RecA splice inh: 47; Mtb betalactam: inactive; Rv3671c protease: inactive; Mtb hypoxia rep: inactive; UGM FP inh: inactive; GFP chromo cs: 0.75

Results for COC(C[C@@H]1O[C@H]1C(=O)COCc1ccccc1)OC ?
FadD28 binding: inactive; RecA splice inh: inactive; Mtb betalactam: inactive; Rv3671c protease: inactive; UGM FP inh: inactive

How did O=C(CN1C(=O)c2ccccc2C1=O)c1ccccc1 do in these assays?
FadD28 binding: inactive; RecA splice inh: inactive; Mtb betalactam: inactive; Rv3671c protease: inactive; UGM FP inh: inactive

How did CC(C)c1nnc(NC(=O)c2nc(S(=O)(=O)Cc3ccccc3)ncc2Cl)s1 do in these assays?
FadD28 binding: inactive; RecA splice inh: 79; Mtb betalactam: inactive; Rv3671c protease: inactive; UGM FP inh: inactive; GFP chromo cs: inactive

What do the screens show for `Cc1cccc(S(=O)(=O)C(C#N)c2nc3ccccc3nc2N2CCCC2)c1` (stereo not drawn)?
FadD28 binding: inactive; RecA splice inh: 45; Mtb betalactam: inactive; Rv3671c protease: inactive; Mtb hypoxia rep: inactive; UGM FP inh: inactive; GFP chromo cs: inactive

How did CC(=O)Nc1ccccc1NC(=O)CC(C)=NNC(=O)c1cccnc1 do in these assays?
Mtb hypoxia rep: inactive

How did CCOC(=O)CC1=NN(c2ccccc2)C(=O)/C1=C\c1ccc(OC)cc1OC do in these assays?
FadD28 binding: inactive; RecA splice inh: 47; Mtb betalactam: inactive; Rv3671c protease: inactive; UGM FP inh: inactive; GFP chromo cs: 0.41

What do the screens show for `COc1cc(N=Nc2cccc(S(N)(=O)=O)c2)c2ccccc2c1N`?
FadD28 binding: 9.7; RecA splice inh: 45; Mtb betalactam: inactive; Rv3671c protease: inactive; Mtb hypoxia rep: inactive; UGM FP inh: inactive; GFP chromo cs: 33

What do the screens show for `COc1ccc(-n2nc3c(c2NC(=O)CCl)CSC3)cc1`?
FadD28 binding: inactive; RecA splice inh: 34; Mtb betalactam: inactive; Rv3671c protease: inactive; UGM FP inh: inactive; GFP chromo cs: inactive

How did CSc1nnc(CCNC(=O)OC(C)(C)C)o1 do in these assays?
FadD28 binding: inactive; RecA splice inh: inactive; Mtb betalactam: inactive; Rv3671c protease: inactive; Mtb hypoxia rep: inactive; UGM FP inh: inactive

How did O=C(CCl)Nc1ccc(-c2ccccc2)cc1 do in these assays?
FadD28 binding: inactive; RecA splice inh: 75; Mtb betalactam: inactive; Rv3671c protease: inactive; UGM FP inh: inactive; GFP chromo cs: 24

How did O=C(CNc1ccccc1)N/N=C/c1ccc([N+](=O)[O-])o1 do in these assays?
FadD28 binding: inactive; RecA splice inh: inactive; Mtb betalactam: inactive; Rv3671c protease: inactive; UGM FP inh: inactive

What do the screens show for `O=C(c1cc2ccccc2o1)N1CCN(S(=O)(=O)c2c(F)cccc2F)CC1`?
FadD28 binding: inactive; Mtb betalactam: inactive; Rv3671c protease: inactive; Mtb hypoxia rep: inactive; UGM FP inh: inactive

Results for CCCCCc1cc(=O)oc2c(C(CCN3CCCCC3)c3ccc(OC)cc3)c(OC)cc(OC)c12 (stereo not drawn) ?
FadD28 binding: inactive; RecA splice inh: inactive; Mtb betalactam: inactive; Rv3671c protease: inactive; UGM FP inh: inactive

Results for Cc1ccc(OCCN(C)C(=O)C2CCC(=O)N(Cc3ccccc3F)C2)cc1 (stereo not drawn) ?
FadD28 binding: inactive; Mtb betalactam: inconclusive; Rv3671c protease: inactive; Mtb hypoxia rep: inactive; UGM FP inh: inactive

Results for O=C1/C(=C/c2ccc(O)c([N+](=O)[O-])c2)SC(=S)N1Cc1ccccc1 ?
FadD28 binding: inactive; RecA splice inh: inactive; Mtb betalactam: inactive; Rv3671c protease: inactive; UGM FP inh: inactive

What do the screens show for `COc1ccc(C(=O)c2c(C(F)(F)F)oc3c2C(=O)c2ccccc2C3=O)cc1OC`?
FadD28 binding: inactive; RecA splice inh: 67; Mtb betalactam: inactive; Rv3671c protease: inactive; UGM FP inh: inactive; GFP chromo cs: 11
